gsp agonist: agonists of gsp mutant (McCune-Albright syndrome); gsp mutant cells, cAMP HTRF, 30 min; Potency, µM (titrated, usually from 76.9 µM), for the others: top-dose activation (cAMP increase), most hits filed as activators; 0.13% of 340,000 active; AID 624287; active means well fitted activation curve with a large enough effect; inconclusive means small, poorly fitted or top-dose-only effect, or another doubt; inactive means no such curve, though single readings can be large or run the other way; cell line not stated here;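 further: phosphodiesterase inhibitor Ro 20-1724 added with compounds to block cAMP breakdown; potency means the concentration at half of the fitted maximal effect; nearly all actives have a fitted effect of over 60% in size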
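Cells stably selected in G418 were plated at 2000/well, grown 16-24 hr, then given compounds in DMSO with the PDE inhibitor […] (300 uM solution added) for 30 min at 37C; cAMP was read by HTRF.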
pAkt inh: Akt phosphorylation inhibition | Neuro2A IGF-stimulated pAkt S473 HTRF, 20 min; hits give low values | activity change, % for hits at 50 µM | 0.32% of 360,000 active; in the data active means activity change below about -80%; inconclusive means mostly about -51% to -80%; further: on the % scale 0 is the no-effect control and ±100 the full control effect
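Single-point screen (50 µM final compound) in Neuro2A cells stimulated 20 min with 6 nM IGF at 37 deg C. After lysis, Ser473-phosphorylated Akt read by HTRF (ex 330 nm, em 615/665 nm) as the 665/615 ratio.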
gsp antagonist: antagonizes gsp, the McCune-Albright syndrome mutation. gsp-mutant cells, cAMP HTRF, 30 min. Potency, µM (series often up to 76.9 µM), for the others: top-dose activity change, negative = inhibition, actives largely listed as inhibitors. 0.4% of 340,000 active. AID 624288; calls by dose curve; cell line not stated here;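 further: intracellular cAMP measured with PDE inhibitor Ro 20-1724 present during compound exposure; potency means the concentration at half of the fitted maximal effect; on the % scale 0 is the no-effect control and ±100 the full control effect; nearly all actives have a fitted effect of over 65% in size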
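G418-selected cells were plated in DMEM/10% FBS for 16-24 h at 37C, then treated with compounds plus the PDE inhibitor […] (300 uM solution added) for 30 min at 37C. Intracellular cAMP was measured by HTRF after 30 min lysis at room temperature.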
KCNH2 3.1 inh: KCNH2 3.1 (human) potassium channel inhibition; U2OS KCNH2 3.1, thallium flux FluxOr; hits give low values; activity change, % (tested at about 1.8 µM); 0.95% of 340,000 active;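 active means maximum activity change below -70%; inconclusive means maximum activity change from -70% to -50%; inactive means maximum activity change above -50%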;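 further: thallium influx rate constant from kinetic fluorescence after stimulation buffer; on the % scale 0 is the no-effect control and ±100 the full control effect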
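U2OS cells transduced with KCNH2 3.1 mutant virus (1.77 x 10^8 /mL, 4 h), plated overnight at 37 C, loaded 45 min with FluxOr dye plus Red40 quencher. Thallium flux rate constant from kinetic reads after stimulation buffer, normalised to controls.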
KCNH2 WT inh: inhibitors of human wildtype KCNH2 potassium channel. U2OS, BacMam KCNH2, thallium flux FluxOr; hits give low values. activity change, % at 1.84 µM. 0.37% of 340,000 active. Q12809;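 active means maximum activity change below -70%; inconclusive means maximum activity change between -70% and -50%; inactive means maximum activity change above -50%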; further: on the % scale 0 is the no-effect control and ±100 the full control effect
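U2OS cells were transduced with wild-type KCNH2 virus (2.03 x 10^8 / mL) for 4 h at room temperature, then cultured overnight at 37 C. Thallium flux was read with FluxOr dye. Rate constants were normalized to DMSO controls.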
Glioma ERSR ind: ER stress response induction in glioma. U87-MG GRP78 promoter luciferase reporter, 16 h. Potency, µM, for the others: at the top dose activation, actives largely listed as activators. 0.02% of 420,000 active. AID 602332; active means well fitted activation curve with a large enough effect; inconclusive means small, poorly fitted or top-dose-only effect; inactive means no such curve, though single readings can be large or run the other way; further: potency means the concentration at half of the fitted maximal effect; series mostly up to about 76 µM; % of control where 0% means no effect; nearly all actives have a fitted effect of over 35% in size
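ERSR induction read as luciferase luminescence (Bright-Glo, 10 min at room temperature) in stably transfected human U87-MG glioma cells exposed to compounds for 16 h, using GRP78 as sensor.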
The depositor's hits bear a star; i = inactive; u = inconclusive; x = no result shown; [ ] = dose if it differs, or a comment. Sampled rows, rich in hits. Any-hit rate of the full collection: about 1.6%.

SMILES	gsp agonist	pAkt inh	gsp antagonist	KCNH2 3.1 inh	KCNH2 WT inh	Glioma ERSR ind
Cc1ccc(C)c(C(=O)N2CCC(C3(c4ccccn4)NC(=O)N(CC4CCCO4)C3=O)CC2)c1 (stereo not given)	x	x	x	x	x	-3%
COc1ccccc1N(C)S(=O)(=O)c1ccc(Cl)c(C(=O)NC2=NCCS2)c1	-5%[15.4 µM]	i	-10%	-76*	1	-2%
CN(C)CCN(C(=O)/C=C/c1cccs1)c1nc2ccc(Br)cc2s1	u	i	3%	-73*	-10	-9%
O=C(Nc1ccc([N+](=O)[O-])cc1Cl)c1ccccc1O	x	x	x	x	x	-6%
CC1=C(C(N)=O)C(c2ccccn2)n2nc(-c3ccccc3Cl)nc2N1 (stereo not given)	-19%	i	2%	-170*	-146*	0%
NCCCC(N)C(=O)O (stereo not given)	x	x	x	x	x	-3%
COCCN1CCN(C(=O)c2cnn(-c3nccc(-c4ccccc4F)n3)c2-c2ccco2)CC1	x	x	x	x	x	1%
COc1ccc(-c2nc3c(=O)n(C)c(=O)nc-3n(C)n2)cc1	x	x	x	x	x	-10%
CCCCSc1nnc(CCCCCNC(=O)OC(C)(C)C)o1	4%	i	35µM*	14	4	1%
COC(=O)CCc1c(C)c(C(=O)c2ccc(F)cc2)c2ccccn12	8%[15.4 µM]	i	-22%	8	-3	-2%
CCCCCCCCCC[n+]1ccc(/C=C/c2c[nH]c3ccccc23)cc1	x	x	x	x	x	-12%
CCOC(=O)c1sc(N(Cc2ccccc2)C(=O)COC(=O)c2cnccn2)nc1C	-1%[15.4 µM]	i	1%	-92*	-7	3%
O=C(NCc1nnc2n1CCN(Cc1cc(F)cc(F)c1)CC2)c1cccc(F)c1	x	x	x	x	x	-3%
CCC(=O)OC1CCC2C3CCc4cc(O)ccc4C3CCC12C (stereo not given)	x	x	x	x	x	-5%
Cc1ccc(C(=O)N/C(=C\c2cccc([N+](=O)[O-])c2)C(=O)NCc2ccncc2)cc1	1%[15.4 µM]	i	3%	-86*	11	-2%
COc1ccc(CN2CCOc3c(cc(-c4cccc(OC)n4)cc3OC)C2)c(O)c1	x	x	x	x	x	-7%
Cc1ccc(SCc2c(C(=O)N/N=C/c3ccccc3)nnn2-c2nonc2N)cc1	9%[15.4 µM]	i	-31%	-15	2	-4%
O=C(NCC1CCC2(CCN(Cc3cccc4ncccc34)CC2)O1)c1ccccc1 (stereo not given)	x	x	x	x	x	-5%
OCCC1CN(CC(c2ccccc2)c2ccccc2)CCN1C1CCCC1 (stereo not given)	u	i	11%	-75*	2	-3%
Cc1ccc(N(CC(=O)Nc2c(C)n(C)n(-c3ccccc3)c2=O)S(C)(=O)=O)cc1C	20%	-109%*	-4%	-12	1	-2%
CC(C(=O)N1CCN(c2ccc(Cl)cc2)CC1)c1ncc(C(F)(F)F)cc1Cl (stereo not given)	-62%	i	35µM*	4	3	6%
Cc1cc(=O)[nH]c2ccc([N+](=O)[O-])cc12	x	x	x	x	x	-2%
COc1ccc(CCNC(=O)COC(=O)C23CC4CC(CC(Br)(C4)C2)C3)cc1	2%	i	1%	-18	-88*	-5%
CCN1CCN(c2oc(COc3ccc(-c4ccccc4)cc3)nc2C#N)CC1	0%	i	9%	-71*	29	-3%
CC(C)[C@H](NC(=O)OC(C)(C)C)c1nnc(SCC(=O)Nc2ccc(Br)cc2)o1	5%	i	35µM*	-5	2	-6%
SMILES	gsp agonist	pAkt inh	gsp antagonist	KCNH2 3.1 inh	KCNH2 WT inh	Glioma ERSR ind
CN1CCc2c(sc3c2c(=O)n(-c2ccccc2)c2nnc(SCc4ccc(Cl)cc4)n32)C1	0%	i	u	-12	-186*	-10%
CC(NC(=O)c1ccco1)c1nnc2n1CCN(Cc1ccc(N(C)C)cc1)CC2 (stereo not given)	x	x	x	x	x	-1%
Cc1sc(NC(=O)CSc2nnc(-c3ccc(F)cc3)o2)c(C#N)c1C	-2%	-108%*	u	20	-8	-2%
O=C(c1ccc(NS(=O)(=O)c2ccccc2)cc1)N1CCCC1	-1%	-118%*	1%	-7	12	6%
CN1CCN(Cc2ccc(Sc3ccc(Cl)cc3)c([N+](=O)[O-])c2)CC1	9%[15.4 µM]	i	-6%	-90*	-96*	-1%
CN(C)S(=O)(=O)c1cccc(NC(=O)c2ccc(COc3ccccc3)cc2)c1	0%	i	32µM*	-3	-3	-3%
CC(C)Sc1nc(NCc2ccco2)c2c3c(sc2n1)COC(C)(C)C3	29%	-118%*	2%	-5	11	-2%
COc1ccccc1NS(=O)(=O)c1cccc(NC(=O)Nc2ccccc2)c1	-4%	i	u	-4	7	-5%
COC(=O)c1ccccc1-c1cc(C)cc2c1OC(CNC(=O)c1cc(C)on1)C2 (stereo not given)	x	x	x	x	x	5%
CCCCCCCCCCCCCCCC[n+]1ccc(/C=C/c2c[nH]c3ccccc23)c2ccccc21	x	x	x	x	x	-8%
CCCCCCCC(=O)CC[C@H]1[C@@H](C/C=C/CCCC(=O)OC(C)C)[C@@H](O)C[C@H]1O	x	x	x	x	x	-7%
CC(C)(C)C(=O)CN1C(=O)NC(c2ccccc2)(c2ccccc2)C1=O	7%	i	5%	-16	-2	-6%
O=C(Nc1ccc(F)c(Cl)c1)Nc1csc2ccccc12	8%[15.4 µM]	i	35µM*	-5	2	-6%
Cc1c(NC(=O)c2cccc(F)c2)c(=O)n(-c2ccccc2)n1C	1%	i	2%	-109*	-3	-3%
Cc1nc2ccccc2nc1CN1CCOc2ccc(CN3CCc4sccc4C3)cc2C1	x	x	x	x	x	0%
Cc1ccc(C(=O)N/C(=C\c2ccc(F)cc2)C(=O)NCc2ccncc2)cc1	-16%[15.4 µM]	i	3%	-90*	-50	-4%
OC(COc1ccccc1Br)CN1CCNCC1 (stereo not given)	-3%	i	9%	10	-4	-3%
CCOc1ccc(-n2c(=S)sc3c(=O)n(-c4ccc(F)cc4)c(SCC(=O)O)nc32)cc1	-4%	i	-4%	0	-239*	-3%
COC(=O)c1cc(CNC(=O)c2ccncc2)cc(NC(=O)c2ccccc2Cl)c1	x	x	x	x	x	-3%

Compound activity from PubChem.
